Screens: PubChem, several laboratories
dFosB act: activators of mouse delta FosB homodimer; activation, % at 25 µM; P13346; purified delta FosB, TAMRA-CDK5 oligo fluorescence polarization; percent of positive-control signal above neutral wells; 340,000 tested, 0.99% active;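 active = mean activation above about 17%, with every replicate also reaching it, limit read from the data, passing the limit was not always enough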
Target sequence (P13346 whole entry, looked up): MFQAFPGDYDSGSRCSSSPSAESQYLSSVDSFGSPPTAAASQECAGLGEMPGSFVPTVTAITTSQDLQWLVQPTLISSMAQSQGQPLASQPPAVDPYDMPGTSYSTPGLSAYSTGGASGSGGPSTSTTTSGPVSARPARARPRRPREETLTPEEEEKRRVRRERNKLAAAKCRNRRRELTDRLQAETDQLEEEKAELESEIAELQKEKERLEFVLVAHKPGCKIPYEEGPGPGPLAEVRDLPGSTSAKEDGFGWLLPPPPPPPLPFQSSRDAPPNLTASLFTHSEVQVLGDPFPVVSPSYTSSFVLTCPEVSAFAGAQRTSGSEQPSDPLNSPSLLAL
Rtt109 Vps75: C. albicans Rtt109 histone acetyltransferase inhibition; Q5AAJ8; purified Rtt109/Vps75, ThioGlo CoA-SH fluorescence, 4 h; inhibition, % at 34.9 µM; 330,000 tested, 0.16% active;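 active = inhibition of at least 50% in every replicate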
SMARCA2 act: increases SMARCA2 function in MMTV reporter cells | activation, % at 9.1 µM | AID 652017 | 370,000 tested, 1% active | MG213 cells, MMTV-luciferase reporter, dexamethasone, overnight; in the data active = activation above about 7.8%;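 also: 0% = vehicle wells and 100% = reference activator wells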
CDK5 inh: inhibitors of human CDK5/p35 kinase | Q00535+Q15078 | Recombinant CDK5/p35, ADP-Glo luminescence, 60 min | inhibition, % at 10 µM | 330,000 tested, 0.01% active | AID 488839;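 active = highest replicate inhibition of at least 50% and at least 75% of replicates reaching 50%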;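 also: plate controls were DMSO neutral control for no effect and GW8510 at 10 µM for full effect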
esBAF inh: SWI/SNF esBAF complex inhibition; reporter increase, % at 12.5 µM; 350,000 tested, 2% active; mouse ES cells, Bmi1-luciferase knock-in reporter, 24 h; 100% = twice the neutral-well signal; in the data active = activation above about 40%;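 also: 0% = median of the plate's neutral control wells and 100% = double that signal; a rise in the Bmi1 reporter signal indicates esBAF inhibition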
Dyrk1A ADPGlo: blocks rat Dyrk1A kinase activity; Q63470; ADP-Glo luminescence, NFATc1 peptide; inhibition, % at 12.5 µM; 310,000 tested, 0.43% active; in the data active = inhibition above about 50%;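 also: plate controls were vehicle with enzyme for no effect and no enzyme for full effect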
* = called active by the depositor; nt = no result shown. Sampled rows, rich in hits. Any-hit rate of the full collection: about 3.2%.

SMILES	dFosB act	Rtt109 Vps75	SMARCA2 act	CDK5 inh	esBAF inh	Dyrk1A ADPGlo
COc1ccc(-c2ccc(SCC(=O)N3CC(=O)Nc4ccccc43)nn2)cc1	-17	15	0	-1	49*	-2
CCCNC(=O)C[C@H]1C[C@@H]2c3cc(NC(=O)CC4CC4)ccc3O[C@@H]2[C@@H](CO)O1	nt	nt	nt	nt	2	nt
COc1ccc(-c2cc3ccc(OC)cc3cn2)cc1	-2	-2	7	0	-65	3
Clc1nc2ccccc2cc1-c1nnn(-c2ccccc2)n1	1	1	3	0	62*	9
OC(CNCCc1ccc(Cl)cc1)COc1ccc2ccccc2c1 (centres undefined)	4	13	1	3	-10	3
O=C(Nc1cccc2ccccc12)c1ccc(OC(=S)N2CCOCC2)cc1	-6	-4	7	2	45*	1
CC(C)n1c(O)c(N=Nc2ccc(Cl)c(C(=O)O)c2)c2ccccc21	-2	15	0	-1	7	4
O=C(C[C@H]1CC[C@H](NS(=O)(=O)c2cccc(F)c2)[C@H](CO)O1)NCc1ccc2c(c1)OCO2	nt	nt	nt	nt	-5	nt
CCc1ccccc1Nc1nc(-c2cccnc2)cs1	-3	14	0	-1	23	5
O=C(CCSCc1ccccc1)Nc1ccc2c(c1)OCCO2	-10	-3	1	0	nt	0
O=C(NCCNC(=O)c1cc(OCC(F)(F)F)ccc1OCC(F)(F)F)Nc1ccc(Cl)cc1	nt	nt	2	nt	nt	nt
CCc1ccccc1NC(=O)c1cnc2scc(C)n2c1=O	-9	-10	-5	-1	56*	5
O=Nc1c(O)c2ccccc2c2ccccc12	2	2	-8	1	-62	54*
O=C1c2cccc3cccc(c23)C(=O)C1(O)O	-4	-5	-2	-2	nt	79*
Cc1ccc(Nc2nc(COC(=O)C3CC3)cs2)cc1	-12	-1	3	1	49*	-5
c1ccc2c(c1)NC1(CCCC1)n1c-2nc2ccccc21	-4	-28	6	2	75*	20
Cc1ccc(NC(=O)CSc2nccn2Cc2ccco2)cc1	-7	-3	5	0	56*	2
COc1cc(/C=N\Nc2nc3ccccc3o2)cc(OC)c1OC	-2	-6	0	-2	51*	-7
c1ccc(-c2noc(-c3cccc4ccccc34)n2)cc1	-5	2	6	-5	76*	9
O=C(NCc1ccncn1)[C@H]1[C@H](CO)[C@H]2Cn3c(ccc(-c4ccc(F)cc4)c3=O)[C@H]2N1CC1CC1	nt	nt	nt	nt	-1	nt
Cc1ccc(NC(=O)/C(Cl)=C\c2ccccc2)cc1	-9	-6	4	-2	-38	-2
Cc1ccc2nc(-c3ccc(NC(=O)CN4CCN(c5ccccn5)CC4)cc3)sc2c1	nt	nt	7	nt	nt	nt
Fc1ccc2cc(-c3cccnc3)ncc2c1	-12	10	5	1	50*	49
O=C(Nc1ccccc1)Nc1ccccc1	-3	6	4	2	49*	8
C[C@@H]1CN([C@H](C)CO)C(=O)c2cc(-c3ccccc3)cnc2O[C@H]1CN(C)Cc1cccnc1	nt	nt	nt	nt	6	nt
SMILES	dFosB act	Rtt109 Vps75	SMARCA2 act	CDK5 inh	esBAF inh	Dyrk1A ADPGlo
O=C(NNC(=S)Nc1ccccc1Cl)c1ccccc1Br	-10	6	4	2	66*	14
Cc1cc(C)cc(NC(=O)c2sc3nc4n(c(=O)c3c2C)CCC4)c1	-11	-6	5	-3	21	1
CCOc1ccc2nc(SCC(=O)c3cccs3)sc2c1	-8	8	7	-1	90*	-7
c1cncc(-c2noc(-c3cccc4ccccc34)n2)c1	-30	-10	0	1	58*	-1
C[C@@H]1CN([C@H](C)CO)C(=O)Cc2cc(NC(=O)NC3CCCCC3)ccc2O[C@@H]1CN(C)S(=O)(=O)c1ccccc1	nt	nt	nt	nt	-5	nt
Cc1cc(N)n2ncc(-c3ccc(F)cc3)c2n1	-3	-2	0	-1	58*	2
C[C@H](CO)N1C[C@H](C)[C@@H](CN(C)C(=O)Cc2ccccc2)OCCCC[C@H](C)Oc2ccc(NS(=O)(=O)c3ccc(F)cc3)cc2C1=O	nt	nt	nt	nt	5	nt
COc1cccc2cc(C(=O)NCc3ccccc3Br)c(=O)oc12	2	4	0	0	41*	-2
COc1ccc(/C=C/C(=O)c2ccc(Cl)s2)cc1O	-9	-2	2	2	56*	-3
Cc1cc(Cl)ccc1OCC(=O)Nc1ccccc1CO	-2	7	1	0	42*	-10
Cc1csc(NC(=O)CSc2nnc(-c3ccoc3C)o2)n1	-2	-4	3	0	43*	0
CCCc1cc(=O)n2[nH]c(-c3cccc(Br)c3)cc2n1	2	3	1	1	52*	1
Nc1nc(Nc2cccc(Cl)c2)nc(NCc2ccco2)c1[N+](=O)[O-]	58*	5	0	0	nt	7
O=C(Nc1ccc2nc(-c3ccc(Br)o3)[nH]c2c1)c1cccs1	-5	9	3	1	49*	5
C[C@@H]1CN([C@@H](C)CO)C(=O)c2cc(NC(=O)CCC(F)(F)F)ccc2O[C@@H]1CN(C)C(=O)Nc1ccc(C(F)(F)F)cc1	nt	nt	nt	nt	-1	nt
CCc1ccc(NC(=O)Nc2ccc3c(c2)CCC3)cc1	-9	3	4	-2	53*	14
CCN(CC)C(=O)c1ccc(/C=C/c2c[nH]c3ccccc23)[n+](C)c1	3	3	3	0	0	-9
O=C(c1ccccc1)c1cc2ccccc2oc1=O	-1	-7	1	-1	48	0
CCn1c2ccccc2c2nnc(SCC(N)=O)nc21	-5	-9	3	-2	6	11
O=C(CN1CCOCC1)N1CC[C@@H]2[C@H](CO)Nc3ccc(-c4ccccc4F)cc3[C@@H]21	nt	nt	nt	nt	42*	nt
C=CCC1(CC=C)CCCN1C(=O)C1CCC(=O)N(CCc2ccccc2)C1 (centres undefined)	-5	9	0	3	9	3
CN(CC(=O)Nc1ccc(F)cc1)C(=O)COc1ccccc1Cc1ccccc1	-11	51*	-3	0	3	6
CN(C)CC(=O)Nc1ccc2c(c1)[C@@H]1C[C@H](CC(=O)NCc3ccccc3F)O[C@H](CO)[C@@H]1O2	nt	nt	nt	nt	0	nt
COc1ccc2c(c1)CC/C(=C\c1ccc(OC)c(Cn3cccn3)c1)C2=O	-18	-2	-1	-1	87*	3
CCNC(=O)C[C@@H]1CC[C@H]2[C@H](COc3ccc(NC(=O)Nc4cccc(C)c4)cc3C(=O)N2C)O1	nt	nt	nt	nt	-7	nt
C[C@@H]1CN([C@@H](C)CO)C(=O)c2cc(C3=CCCC3)cnc2O[C@@H]1CN(C)C(=O)Nc1cccc(F)c1	nt	nt	nt	nt	10	nt
